# Source: PubChem BioAssay AID588405 (Sanford-Burnham Center for Chemical Genomics, 2011)
# Hit rate of the full screen: of about 360,000 compounds, about 6,200 (1.7%) were called active. Shown is part of a subset that was picked to be rich in actives. Unmarked numbers belong to inactive results.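 How the source made its calls: active means inhibition of at least 50% at 20 µM; inactive means the rest.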
# Assay: inhibition of PEG-3 promoter activity – cell-based, HeLa, luciferase luminescence, primary screen (AID 588405)
# Conditions: HeLa PEG-Prom luciferase reporter, overnight, at 20 µM, hits give high values
row,SMILES,inhibition
1,COC(=O)c1c(NC(=O)COc2ccc(Cl)cc2Cl)sc2c1CC(C)(C)NC2(C)C,92.3% (active)
2,CN(C)CCNC(=O)c1ccc(-c2cn3c(-c4ccc(Oc5ccccc5)cc4)cnc3cn2)cc1,99.7% (active)
3,COc1ccc(NC(=O)C(Br)C(C)C)cc1 (stereo not drawn),-6.38%
4,Cn1c2ccccc2c(=O)c2c(=O)n(Cc3ccco3)c(COc3ccccc3)nc21,50.5% (active)
5,COc1ccc(CC(N)c2csc(NC(=O)Nc3ccc(C(C)C)cc3)n2)cc1 (stereo not drawn),100% (active)
6,O=C(NC1CC1)C1=C[C@H](c2c[nH]c3ccccc23)C[C@H](OCc2ccc(CO)cc2)O1,-8.53%
7,C/C(=N\Nc1nc(Nc2ccccc2)nc(N2CCOCC2)n1)c1cccs1,7.28%
8,Cn1c(NCc2cccnc2)nc2cc(-c3ccc(F)cc3)sc2c1=O,-200%
9,CC(CC(=O)O)C(=O)c1ccc(Cl)c([N+](=O)[O-])c1 (stereo not drawn),1.7%
10,COc1ccc(/C=C2\SC(=S)N(CCC(=O)N3CCOCC3)C2=O)cc1OC,-27.5%
11,CC1(C(=O)NS(=O)(=O)c2ccccc2)CCN1C(=O)C1CCCCC1 (stereo not drawn),-0.02%
12,CC(C)(C)c1cc(C(=O)N/N=C/c2ccc([N+](=O)[O-])s2)n[nH]1,50.6% (active)
13,COc1c(C)cc(C(O)c2ncc(-c3cccc(C(F)(F)F)c3)[nH]2)cc1C (stereo not drawn),36.8%
14,COc1ccc(C2CC(c3ccccc3)=NN2C(=O)c2ccc(Cl)c([N+](=O)[O-])c2)cc1 (stereo not drawn),72.4% (active)
15,CSc1nc(-c2ccccc2)nc(C(Cl)Cl)n1,98.3% (active)
16,COC(=O)c1cc(C(=O)N(Cc2ccccc2)c2ccccn2)cc([N+](=O)[O-])c1,5.92%
17,CCS(=O)(=O)N1CCC(N2CCN(c3ccccc3)CC2)CC1,52% (active)
18,c1ccc(-n2cccc2)c(N2CCCCC2)c1,2.67%
19,CCOC1=C2[C@H]([C@H]3C(=O)N(c4ccccc4)C(=O)[C@H]3C1)[C@@H](c1ccccc1)N(S(=O)(=O)c1ccc(C)cc1)[C@H]2c1ccccc1,16.4%
20,CCOc1ccc2nc(/N=C/c3nc(-c4ccccc4)oc3O)sc2c1,-127%

row,SMILES,inhibition
1,CC1(C(=O)NS(=O)(=O)c2cccc(F)c2)CCN1C(=O)Cc1ccc(Cl)cc1Cl (stereo not drawn),-4.9%
2,CC(C)Oc1c(Br)cc(Br)cc1/C=N/NC(N)=S,48.7%
3,CCCC(=O)N1CCC1(C)C(=O)NCc1ccc(SC)cc1 (stereo not drawn),-5.97%
4,NC(=O)CC[C@@H]1NC(=O)[C@H](CO)NC(=O)c2cc([N+](=O)[O-])cc(I)c2NCC[C@@H](C(N)=O)NC1=O,4.02%
5,COc1ccc(-c2nnc3n2CCCCC3)cc1,11.4%
6,COc1cc(NC(=O)c2[nH]cnc2C(N)=O)cc(C(=O)Nc2cccc(C(F)(F)F)c2)c1,101% (active)
7,O=C(N=C1SC2CS(=O)(=O)CC2N1c1cc(Cl)ccc1Cl)C1CC1 (stereo not drawn),3.34%
8,COc1ccc(CN2CCCCC2C)cc1OC (stereo not drawn),11.9%
9,COC(=O)C1=C(C)N(C(C)c2ccccc2)C(=O)/C1=C\c1ccco1 (stereo not drawn),12.2%
10,CCOC(=O)C1=C(CN2CCc3ccccc32)NC(=O)NC1c1cc(C)ccc1C (stereo not drawn),34.6%
11,O=C1C(Cl)=C(Oc2ccccc2)C(=O)c2ccccc21,104% (active)
12,Nc1ncnc2c1ncn2[C@@H]1O[C@H](C(=O)N2CCSC2)[C@@H](O)[C@H]1O,-1.06%
13,Cc1nc(N=C(N)N)nc2c(C)cccc12,20.3%
14,C=CC[n+]1c(-c2ccc(C)cc2)csc1NNC(=O)Nc1ccccc1,-6.81%
15,COc1ccc(C(=O)N2CCCCC2c2cc(C(=O)Nc3ccccc3)no2)cc1 (stereo not drawn),1.75%
16,O=C(NCc1ccccc1Cl)c1csc([C@@H]2O[C@H](CO)[C@@H](O)[C@H]2O)n1,9.43%
17,CC(=O)Nc1c2c(nn1-c1cccc(C)c1)CSC2,1.92%
18,CCC(=O)N(Cc1ccccc1)c1ccccn1,13.9%
19,C/C(=N\NC(=O)Cc1ccc(Cl)cc1)c1ccccn1,104% (active)
20,CC1(C(=O)NS(=O)(=O)c2ccccc2)CCN1C(=O)c1ccccc1 (stereo not drawn),8.86%

row,SMILES,inhibition
1,O=C(NC1CCCC1)C(c1c(F)cccc1Cl)N(C(=O)c1csnn1)C1CC1 (stereo not drawn),16.7%
2,CCc1nc2ccccc2c(C(=O)NCc2ccc(OC)cc2)c1C,16.9%
3,CN(Cc1ccccc1)CC(O)COc1ccc(CNCc2cc3ccccc3s2)cc1 (stereo not drawn),50.3% (active)
4,CSCC[C@H](NC(=O)CCCn1nnc2ccccc2c1=O)C(=O)O,4.76%
5,O=C(NCC12CC3CC(C1)CC(CNC(=O)N1CCCC1)(C3)C2)N1CCCC1,18.2%
6,O=c1[nH]nc(SCCS(=O)(=O)c2ccc(F)cc2)n1-c1ccccc1C(F)(F)F,-139%
7,Fc1cccc(Cc2c(-c3ccc(Cl)cc3)nc3ccc(Cl)cn23)c1,-75.2%
8,COc1cc(CCN=Cc2ccccc2O)c([N+](=O)[O-])cc1OC,-5.6%
9,CC1(C(=O)Nc2ccccc2Br)CCN1C(=O)CC1CC1 (stereo not drawn),3.67%
10,N/C(=N\OC(=O)c1ccc([N+](=O)[O-])cc1)c1ccccn1,5.67%
11,CC1(C(=O)NS(=O)(=O)c2ccccc2)CCN1C(=O)C/C=C/c1ccccc1 (stereo not drawn),-9.64%
12,CC(C)(C)N1C(=O)c2c(C(=O)OCc3ccccc3)[nH]c(-c3ccccc3)c2C1=O,24.2%
13,O=C(NCc1cccnc1)c1cc(C2CCCN(C(=O)CCCc3ccccc3)C2)on1 (stereo not drawn),-7.2%
14,CC(C)C1C(=O)N(Cc2cn(CCC3OCCO3)nn2)CCS(=O)(=O)N1Cc1ccc(-c2ccccc2C(F)(F)F)cc1 (stereo not drawn),12.5%
15,O=C(COC(=O)c1ccc(O)cc1O)NC(=O)c1ccccc1,19.7%
16,Cc1oc2cc(Br)c(O)c(Br)c2c1C(=O)c1ccccc1,-69.5%
17,Cc1nc2c(OCc3ccc(Cl)cc3)cccn2c1N(C)Cc1cccs1,6.73%
18,C=CC[C@@H](CC(=O)N[C@H](CO)Cc1ccccc1)C(=O)N[C@H](C)COC(=O)[C@@H](CC=C)Cc1ccc(F)cc1,12.6%
